# Experimental data from article PMC7862700, “An all-to-all approach to the identification of sequence-specific readers for epigenetic DNA modifications on cytosine”.
# Experiments:
# Test in all cases: DAPPL (digital affinity profiling via proximity ligation, sequencing); 10 mM Tris-HCl pH 7.5, 50 mM NaCl, 1 mM DTT, 4% glycerol, room temperature, 30 min; GST-TFs on glutathione beads, 16-mer random dsDNA library, 0.1% formaldehyde crosslink after washing; high values mean tight binding
# FEV = molecular target: T1, FEV (Homo sapiens, UniProt Q99581 1-238); conditions: protein: recombinant; tags: N-terminal GST; dsDNA, one strand shown
# T1 sequence: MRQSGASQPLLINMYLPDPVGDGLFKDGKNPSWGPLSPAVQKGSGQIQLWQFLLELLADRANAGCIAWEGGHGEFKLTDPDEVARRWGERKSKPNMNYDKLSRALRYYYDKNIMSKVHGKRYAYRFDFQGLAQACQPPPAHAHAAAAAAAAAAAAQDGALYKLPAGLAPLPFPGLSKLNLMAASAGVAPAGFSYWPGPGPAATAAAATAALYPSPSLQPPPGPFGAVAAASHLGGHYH
# Method in brief: (§1)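 The binding signal reported is, for every hexamer, its read frequency for a factor over its read frequency for the tag-only sample. Reads came from pools of yeast-expressed, GST-fused human transcription factors on glutathione beads, barcoded with DNA and mixed with that sample, which were incubated with 200 nmole of a random double-stranded 16-mer DNA library in Tris/NaCl/DTT/glycerol buffer at room temperature for 30 min. After washing, the pools were crosslinked with 0.1% formaldehyde, proximity-ligated with BsaI/T4 ligase for 1 h at 37 °C, PCR-amplified and sequenced on an Illumina NextSeq500.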
# ETV5 = ETV5 (Homo sapiens, UniProt P41161 1-510); conditions: protein: recombinant; tags: N-terminal GST; dsDNA, one strand shown
# Method in brief: as §1
# HSF1 = HSF1 (Homo sapiens, UniProt Q00613 1-529); conditions: protein: recombinant; tags: N-terminal GST; chain copies: 3; dsDNA, one strand shown
# Method in brief: as §1
# SPIC = molecular target: T2, SPIC (Homo sapiens, UniProt Q8N5J4 1-248); conditions: protein: recombinant; tags: N-terminal GST; dsDNA, one strand shown
# T2 sequence: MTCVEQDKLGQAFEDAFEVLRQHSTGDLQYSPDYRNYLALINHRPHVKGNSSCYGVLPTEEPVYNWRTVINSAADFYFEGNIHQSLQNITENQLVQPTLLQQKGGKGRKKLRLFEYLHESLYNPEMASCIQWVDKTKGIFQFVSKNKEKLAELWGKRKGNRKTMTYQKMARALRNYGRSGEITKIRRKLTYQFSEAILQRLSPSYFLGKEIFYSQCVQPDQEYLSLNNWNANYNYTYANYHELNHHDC
# Method in brief: as §1
# ELF4 = ELF4 (Homo sapiens, UniProt Q99607 1-663); conditions: protein: recombinant; tags: N-terminal GST; dsDNA, one strand shown
# Method in brief: as §1
# ELK4 = molecular target: T3, ELK4 (Homo sapiens, UniProt P28324-2 1-405); conditions: protein: recombinant; tags: N-terminal GST; dsDNA, one strand shown
# T3 sequence: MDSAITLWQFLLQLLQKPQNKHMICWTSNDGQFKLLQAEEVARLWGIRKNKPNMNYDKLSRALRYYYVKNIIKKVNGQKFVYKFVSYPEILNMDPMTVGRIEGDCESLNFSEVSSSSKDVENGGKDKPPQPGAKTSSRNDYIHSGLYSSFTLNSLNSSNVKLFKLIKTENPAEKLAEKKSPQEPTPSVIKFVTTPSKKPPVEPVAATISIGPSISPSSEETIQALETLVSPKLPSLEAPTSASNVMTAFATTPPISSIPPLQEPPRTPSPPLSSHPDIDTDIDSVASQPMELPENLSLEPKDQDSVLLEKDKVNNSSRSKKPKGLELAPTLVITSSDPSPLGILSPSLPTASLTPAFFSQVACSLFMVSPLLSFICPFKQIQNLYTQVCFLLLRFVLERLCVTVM
# Method in brief: as §1
# ELF3 = molecular target: T4, ELF3 (Homo sapiens, UniProt P78545 1-371); conditions: protein: recombinant; tags: N-terminal GST; dsDNA, one strand shown
# T4 sequence: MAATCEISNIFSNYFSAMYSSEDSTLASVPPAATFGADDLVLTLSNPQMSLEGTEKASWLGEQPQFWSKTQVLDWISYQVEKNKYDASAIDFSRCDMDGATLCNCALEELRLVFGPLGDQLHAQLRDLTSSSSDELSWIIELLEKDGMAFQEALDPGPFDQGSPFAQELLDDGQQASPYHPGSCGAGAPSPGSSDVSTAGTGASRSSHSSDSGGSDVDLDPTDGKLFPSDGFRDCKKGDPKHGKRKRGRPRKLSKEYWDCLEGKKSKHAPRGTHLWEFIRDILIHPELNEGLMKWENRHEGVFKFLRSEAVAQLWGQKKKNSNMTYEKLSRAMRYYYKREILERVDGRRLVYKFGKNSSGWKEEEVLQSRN
# Method in brief: as §1
# CRX = CRX (Homo sapiens, UniProt O43186 1-299); conditions: protein: recombinant; tags: N-terminal GST; dsDNA, one strand shown
# Method in brief: as §1
# ETV1 = ETV1 (Homo sapiens, UniProt P50549 1-477); conditions: protein: recombinant; tags: N-terminal GST; dsDNA, one strand shown
# Method in brief: as §1
# ERF = molecular target: T5, ERF (Homo sapiens, UniProt P50548 1-548); conditions: protein: recombinant; tags: N-terminal GST; dsDNA, one strand shown
# T5 sequence: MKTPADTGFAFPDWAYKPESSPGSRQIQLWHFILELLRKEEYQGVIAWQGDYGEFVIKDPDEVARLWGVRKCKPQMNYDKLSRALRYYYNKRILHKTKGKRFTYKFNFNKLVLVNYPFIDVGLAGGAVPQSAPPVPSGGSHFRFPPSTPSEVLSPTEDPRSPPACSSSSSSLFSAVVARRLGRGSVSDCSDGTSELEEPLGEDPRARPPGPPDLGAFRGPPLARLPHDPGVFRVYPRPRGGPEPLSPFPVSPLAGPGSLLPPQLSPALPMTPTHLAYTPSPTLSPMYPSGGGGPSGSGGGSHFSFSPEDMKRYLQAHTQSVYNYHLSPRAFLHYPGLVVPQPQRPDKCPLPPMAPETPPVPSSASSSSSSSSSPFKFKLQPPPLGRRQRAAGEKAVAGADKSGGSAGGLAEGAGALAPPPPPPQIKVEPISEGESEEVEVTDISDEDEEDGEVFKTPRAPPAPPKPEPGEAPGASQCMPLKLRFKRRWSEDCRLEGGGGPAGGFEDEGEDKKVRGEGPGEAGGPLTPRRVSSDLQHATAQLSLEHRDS
# Method in brief: as §1
# ETV3L = molecular target: T6, ETV3L (Homo sapiens, UniProt Q6ZN32 1-361); conditions: protein: recombinant; tags: N-terminal GST; dsDNA, one strand shown
# T6 sequence: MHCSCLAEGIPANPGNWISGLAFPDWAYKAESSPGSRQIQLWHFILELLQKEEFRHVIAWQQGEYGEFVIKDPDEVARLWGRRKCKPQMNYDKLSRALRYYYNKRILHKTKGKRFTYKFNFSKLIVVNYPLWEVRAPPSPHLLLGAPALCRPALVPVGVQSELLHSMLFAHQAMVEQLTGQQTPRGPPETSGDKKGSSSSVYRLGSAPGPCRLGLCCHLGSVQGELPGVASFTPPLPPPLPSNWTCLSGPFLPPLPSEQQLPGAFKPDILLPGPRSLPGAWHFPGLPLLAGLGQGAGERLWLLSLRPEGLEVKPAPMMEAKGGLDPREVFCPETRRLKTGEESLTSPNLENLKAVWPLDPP
# Method in brief: as §1
# ETS2 = molecular target: T7, ETS2 (Homo sapiens, UniProt P15036 1-469); conditions: protein: recombinant; tags: N-terminal GST; dsDNA, one strand shown
# T7 sequence: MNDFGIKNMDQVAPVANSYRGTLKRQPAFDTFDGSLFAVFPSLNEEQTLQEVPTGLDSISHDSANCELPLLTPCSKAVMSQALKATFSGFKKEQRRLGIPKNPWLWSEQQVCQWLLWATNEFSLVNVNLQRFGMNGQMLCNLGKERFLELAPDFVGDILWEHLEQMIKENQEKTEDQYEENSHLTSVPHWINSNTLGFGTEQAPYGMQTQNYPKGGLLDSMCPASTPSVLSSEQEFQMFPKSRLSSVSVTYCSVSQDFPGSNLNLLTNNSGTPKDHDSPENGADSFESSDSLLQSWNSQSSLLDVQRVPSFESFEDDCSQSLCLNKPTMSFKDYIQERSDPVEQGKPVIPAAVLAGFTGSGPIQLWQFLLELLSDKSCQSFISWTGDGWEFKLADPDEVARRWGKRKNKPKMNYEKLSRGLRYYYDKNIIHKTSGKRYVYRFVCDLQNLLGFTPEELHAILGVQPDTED
# Method in brief: as §1
# SPDEF = molecular target: T8, SPDEF (Homo sapiens, UniProt O95238 1-335); conditions: protein: recombinant; tags: N-terminal GST; dsDNA, one strand shown
# T8 sequence: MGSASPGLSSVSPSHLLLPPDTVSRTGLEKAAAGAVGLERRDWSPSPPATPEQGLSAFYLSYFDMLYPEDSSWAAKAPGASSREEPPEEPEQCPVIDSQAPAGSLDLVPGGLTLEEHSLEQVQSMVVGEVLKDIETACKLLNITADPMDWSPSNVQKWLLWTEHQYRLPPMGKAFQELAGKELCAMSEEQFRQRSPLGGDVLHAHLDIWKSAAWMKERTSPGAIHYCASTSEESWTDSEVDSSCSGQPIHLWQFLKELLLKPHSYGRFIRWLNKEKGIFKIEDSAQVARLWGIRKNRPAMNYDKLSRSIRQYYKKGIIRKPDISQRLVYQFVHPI
# Method in brief: as §1
# ETV7 = molecular target: T9, ETV7 (Homo sapiens, UniProt Q9Y603 1-341); conditions: protein: recombinant; tags: N-terminal GST; dsDNA, one strand shown
# T9 sequence: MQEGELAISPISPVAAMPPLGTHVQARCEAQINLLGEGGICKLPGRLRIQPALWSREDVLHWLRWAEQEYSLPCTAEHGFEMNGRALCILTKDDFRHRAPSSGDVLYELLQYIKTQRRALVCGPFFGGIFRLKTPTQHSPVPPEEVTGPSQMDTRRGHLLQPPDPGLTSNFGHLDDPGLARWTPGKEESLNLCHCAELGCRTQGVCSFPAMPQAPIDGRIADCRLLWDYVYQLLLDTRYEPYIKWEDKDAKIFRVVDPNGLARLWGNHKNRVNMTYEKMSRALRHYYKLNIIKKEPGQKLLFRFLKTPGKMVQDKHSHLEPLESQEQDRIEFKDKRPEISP
# Method in brief: as §1
# ELF5 = molecular target: T10, ELF5 (Homo sapiens, UniProt Q9UKW6-2 1-255); conditions: protein: recombinant; tags: N-terminal GST; dsDNA, one strand shown
# T10 sequence: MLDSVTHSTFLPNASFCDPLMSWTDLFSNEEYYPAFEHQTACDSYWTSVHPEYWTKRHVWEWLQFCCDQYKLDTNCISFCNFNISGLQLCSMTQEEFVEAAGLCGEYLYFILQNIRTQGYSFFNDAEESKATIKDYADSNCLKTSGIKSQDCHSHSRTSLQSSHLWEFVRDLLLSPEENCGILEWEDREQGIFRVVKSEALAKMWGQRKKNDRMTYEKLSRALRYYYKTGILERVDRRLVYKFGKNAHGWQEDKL
# Method in brief: as §1
# ETV3 = molecular target: T11, ETV3 (Homo sapiens, UniProt P41162-2 1-143); conditions: protein: recombinant; tags: N-terminal GST; dsDNA, one strand shown
# T11 sequence: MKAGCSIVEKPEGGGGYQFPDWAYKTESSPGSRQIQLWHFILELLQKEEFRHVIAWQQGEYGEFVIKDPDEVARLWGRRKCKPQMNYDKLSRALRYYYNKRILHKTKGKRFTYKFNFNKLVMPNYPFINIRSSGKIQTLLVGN
# Method in brief: as §1
# ETV6 = ETV6 (Homo sapiens, UniProt P41212 1-452); conditions: protein: recombinant; tags: N-terminal GST; dsDNA, one strand shown
# Method in brief: as §1
# Sequence of ELF4 (Q99607 whole entry): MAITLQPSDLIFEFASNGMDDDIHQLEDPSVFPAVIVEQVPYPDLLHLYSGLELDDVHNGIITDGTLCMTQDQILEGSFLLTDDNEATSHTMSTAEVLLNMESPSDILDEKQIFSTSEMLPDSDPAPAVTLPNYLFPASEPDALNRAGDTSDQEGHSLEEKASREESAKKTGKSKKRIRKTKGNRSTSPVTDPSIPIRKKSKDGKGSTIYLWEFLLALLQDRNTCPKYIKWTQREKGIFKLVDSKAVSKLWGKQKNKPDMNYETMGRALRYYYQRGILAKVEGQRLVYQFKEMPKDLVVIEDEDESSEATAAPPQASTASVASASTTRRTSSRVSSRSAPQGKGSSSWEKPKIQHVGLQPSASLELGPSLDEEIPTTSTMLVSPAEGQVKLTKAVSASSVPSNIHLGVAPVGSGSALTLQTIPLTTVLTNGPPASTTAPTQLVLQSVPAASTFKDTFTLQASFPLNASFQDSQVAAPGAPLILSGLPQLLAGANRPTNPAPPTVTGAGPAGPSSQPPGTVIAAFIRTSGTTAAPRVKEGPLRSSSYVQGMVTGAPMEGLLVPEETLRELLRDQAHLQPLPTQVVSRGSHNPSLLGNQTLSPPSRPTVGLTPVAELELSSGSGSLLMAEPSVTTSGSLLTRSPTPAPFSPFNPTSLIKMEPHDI
# Sequence of HSF1 (Q00613 whole entry): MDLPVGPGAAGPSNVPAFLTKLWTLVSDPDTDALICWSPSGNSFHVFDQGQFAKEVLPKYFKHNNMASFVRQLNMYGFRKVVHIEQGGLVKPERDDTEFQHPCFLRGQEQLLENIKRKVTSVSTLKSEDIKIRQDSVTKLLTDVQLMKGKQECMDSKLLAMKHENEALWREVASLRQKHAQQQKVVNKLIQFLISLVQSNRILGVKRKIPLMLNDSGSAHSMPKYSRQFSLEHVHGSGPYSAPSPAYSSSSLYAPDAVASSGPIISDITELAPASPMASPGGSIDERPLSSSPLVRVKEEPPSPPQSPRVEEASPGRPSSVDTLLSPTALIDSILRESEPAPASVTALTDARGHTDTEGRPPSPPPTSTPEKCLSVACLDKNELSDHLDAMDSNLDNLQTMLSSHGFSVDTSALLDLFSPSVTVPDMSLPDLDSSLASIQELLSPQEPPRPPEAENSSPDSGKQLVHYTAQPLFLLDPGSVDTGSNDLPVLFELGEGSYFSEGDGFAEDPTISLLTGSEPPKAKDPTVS
# Sequence of ETV1 (P50549 whole entry): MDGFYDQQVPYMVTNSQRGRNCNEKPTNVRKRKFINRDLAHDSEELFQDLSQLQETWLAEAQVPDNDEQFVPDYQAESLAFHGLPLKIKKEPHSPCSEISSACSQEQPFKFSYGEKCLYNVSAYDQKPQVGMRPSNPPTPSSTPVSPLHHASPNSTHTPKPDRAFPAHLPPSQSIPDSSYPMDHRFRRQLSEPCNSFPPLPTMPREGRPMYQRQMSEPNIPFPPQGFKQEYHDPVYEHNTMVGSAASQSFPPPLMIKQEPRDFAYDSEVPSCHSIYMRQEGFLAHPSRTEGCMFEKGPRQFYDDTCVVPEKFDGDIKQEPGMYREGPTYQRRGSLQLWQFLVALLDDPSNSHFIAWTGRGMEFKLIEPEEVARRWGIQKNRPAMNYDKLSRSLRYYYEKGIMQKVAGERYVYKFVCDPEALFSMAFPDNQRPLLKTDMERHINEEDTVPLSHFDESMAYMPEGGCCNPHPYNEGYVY
# Sequence of CRX (O43186 whole entry): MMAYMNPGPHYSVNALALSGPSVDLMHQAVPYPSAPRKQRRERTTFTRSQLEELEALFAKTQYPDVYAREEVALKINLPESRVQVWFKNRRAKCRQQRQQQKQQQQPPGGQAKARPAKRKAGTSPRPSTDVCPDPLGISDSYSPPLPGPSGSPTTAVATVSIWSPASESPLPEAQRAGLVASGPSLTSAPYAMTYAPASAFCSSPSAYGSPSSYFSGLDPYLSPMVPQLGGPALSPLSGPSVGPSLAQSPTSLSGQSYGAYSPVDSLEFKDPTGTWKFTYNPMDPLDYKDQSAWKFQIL
# Sequence of ETV6 (P41212 whole entry): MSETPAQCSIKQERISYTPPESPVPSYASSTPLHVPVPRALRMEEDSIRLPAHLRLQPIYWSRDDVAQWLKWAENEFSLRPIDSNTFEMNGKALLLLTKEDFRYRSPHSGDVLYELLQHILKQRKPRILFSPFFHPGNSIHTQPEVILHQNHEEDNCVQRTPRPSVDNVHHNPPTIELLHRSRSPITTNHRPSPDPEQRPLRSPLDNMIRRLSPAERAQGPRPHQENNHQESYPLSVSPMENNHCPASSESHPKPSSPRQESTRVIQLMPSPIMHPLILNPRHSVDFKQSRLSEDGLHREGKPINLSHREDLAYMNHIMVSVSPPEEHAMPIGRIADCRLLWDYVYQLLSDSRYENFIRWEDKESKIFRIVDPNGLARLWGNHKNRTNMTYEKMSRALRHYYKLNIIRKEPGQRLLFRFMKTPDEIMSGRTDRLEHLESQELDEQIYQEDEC
# Sequence of ETV5 (P41161 whole entry): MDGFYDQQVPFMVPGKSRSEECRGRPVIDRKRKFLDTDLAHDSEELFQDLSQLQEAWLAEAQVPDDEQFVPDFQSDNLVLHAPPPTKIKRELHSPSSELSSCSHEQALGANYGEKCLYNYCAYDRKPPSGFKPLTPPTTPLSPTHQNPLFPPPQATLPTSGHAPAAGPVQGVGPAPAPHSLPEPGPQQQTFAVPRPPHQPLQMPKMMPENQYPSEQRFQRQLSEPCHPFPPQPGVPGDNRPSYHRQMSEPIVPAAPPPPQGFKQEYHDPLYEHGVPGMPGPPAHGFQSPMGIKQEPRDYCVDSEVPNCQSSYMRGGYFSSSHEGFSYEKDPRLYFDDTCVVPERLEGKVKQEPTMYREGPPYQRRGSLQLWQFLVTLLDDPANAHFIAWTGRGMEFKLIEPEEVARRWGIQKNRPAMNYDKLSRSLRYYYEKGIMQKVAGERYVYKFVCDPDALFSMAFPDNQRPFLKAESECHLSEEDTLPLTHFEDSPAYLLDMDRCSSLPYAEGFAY
sequence,measurement,setting,value
AGCCTC,binding signal,FEV,"1.27 fold enrichment (6-mer frequency, TF over GST control)"
same,binding signal,ETV5,"1.27 fold enrichment (6-mer frequency, TF over GST control)"
same,binding signal,HSF1,"1.3 fold enrichment (6-mer frequency, TF over GST control)"
same,binding signal,SPIC,"1.25 fold enrichment (6-mer frequency, TF over GST control)"
same,binding signal,ELF4,"1.36 fold enrichment (6-mer frequency, TF over GST control)"
same,binding signal,ELK4,"1.13 fold enrichment (6-mer frequency, TF over GST control)"
same,binding signal,ELF3,"1.22 fold enrichment (6-mer frequency, TF over GST control)"
same,binding signal,CRX,"1.33 fold enrichment (6-mer frequency, TF over GST control)"
same,binding signal,ETV1,"1.13 fold enrichment (6-mer frequency, TF over GST control)"
same,binding signal,ERF,"1.22 fold enrichment (6-mer frequency, TF over GST control)"
same,binding signal,ETV3L,"1.32 fold enrichment (6-mer frequency, TF over GST control)"
same,binding signal,ETS2,"1.3 fold enrichment (6-mer frequency, TF over GST control)"
same,binding signal,SPDEF,"1.14 fold enrichment (6-mer frequency, TF over GST control)"
same,binding signal,ETV7,"1.31 fold enrichment (6-mer frequency, TF over GST control)"
same,binding signal,ELF5,"1.16 fold enrichment (6-mer frequency, TF over GST control)"
same,binding signal,ETV3,"1.15 fold enrichment (6-mer frequency, TF over GST control)"
same,binding signal,ETV6,"1.18 fold enrichment (6-mer frequency, TF over GST control)"
TCCCAA,binding signal,FEV,"1.17 fold enrichment (6-mer frequency, TF over GST control)"
same,binding signal,ETV5,"1.2 fold enrichment (6-mer frequency, TF over GST control)"
same,binding signal,HSF1,"1.11 fold enrichment (6-mer frequency, TF over GST control)"
same,binding signal,SPIC,"1.17 fold enrichment (6-mer frequency, TF over GST control)"
same,binding signal,ELF4,"1.24 fold enrichment (6-mer frequency, TF over GST control)"
same,binding signal,ELK4,"1.09 fold enrichment (6-mer frequency, TF over GST control)"
same,binding signal,ELF3,"1.16 fold enrichment (6-mer frequency, TF over GST control)"
same,binding signal,CRX,"1.23 fold enrichment (6-mer frequency, TF over GST control)"
same,binding signal,ETV1,"1.2 fold enrichment (6-mer frequency, TF over GST control)"
same,binding signal,ERF,"1.34 fold enrichment (6-mer frequency, TF over GST control)"
same,binding signal,ETV3L,"1.23 fold enrichment (6-mer frequency, TF over GST control)"
same,binding signal,ETS2,"1.12 fold enrichment (6-mer frequency, TF over GST control)"
same,binding signal,SPDEF,"1.18 fold enrichment (6-mer frequency, TF over GST control)"
same,binding signal,ETV7,"1.11 fold enrichment (6-mer frequency, TF over GST control)"
same,binding signal,ELF5,"1.21 fold enrichment (6-mer frequency, TF over GST control)"
same,binding signal,ETV3,"1.16 fold enrichment (6-mer frequency, TF over GST control)"
same,binding signal,ETV6,"1.23 fold enrichment (6-mer frequency, TF over GST control)"
